Results from PubChem BioAssay (NCI).
The panel holds about 83,000 compounds, 20% with a hit somewhere; the sample as a whole holds those more often.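 Testing used 96-well plates and a 48-hour single-concentration exposure. Example: -40 means 40% of the starting cells died.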 Active and inactive are the calls of the source. The calls were made as follows: active = growth percent below 10; inactive = the rest.

The compounds below were run on K-562 leukemia (assay: NCI-60 one-dose screen, 48 h (100 = growth as untreated, 0 = no growth, -100 = all killed)). Settings: 10 µM unless noted.

Structure (SMILES) | growth
O=[N+]([O-])c1cc2c(cc1Br)-c1ccccc1C2 | 95.6% (inactive)
Clc1ccc(Nc2nc(Nc3ccccc3)nc(Nc3ccc(-c4cc(-c5ccc(Cl)cc5)on4)cc3)n2)cc1 | 40.2% (inactive)
Cc1cc(=O)c2c(C)ccc(C)c2[nH]1 | 109% (inactive)
Cc1cc(=O)[nH]n1-c1cc(Cl)ccc1N | 99.4% (inactive)
CC(C)OC1=C(Cl)C(=O)c2ccccc2C1=O | 22.8% (inactive)
COc1cccc(C2CC(=O)Nc3cc4c(cc32)OCO4)c1OC (centres undefined) | 83.1% (inactive)
COc1ccccc1CNCCCCCCCCCCCCN1C(=O)c2ccc3c4c(ccc(c24)C1=O)C(=O)N(CCCCCCCCCCCCNCc1ccccc1OC)C3=O | 35.2% (inactive)
O=C1C=CC(=O)N1CCCCCCCCCCN1C(=O)C=CC1=O | 5.56% (active)
Cc1ccc(N=c2nc3sc4c(C)ccc(C)c4n3c(N)c2C#N)cc1 | 88.6% (inactive)
COc1cc2nc(SCc3cc(OC)c(OC)c(OC)c3)n(-c3ccccc3OC)c(=O)c2cc1OC | 27.3% (inactive)
Cc1nc2nc(C(F)(F)F)[nH]c2nc1C | 92.9% (inactive)
CC(C)(C)[Si](C)(C)OC1[C@@H](CNC(=O)NC(=O)CCl)O[C@@H](n2cnc3c(N)ncnc32)[C@H]1O[Si](C)(C)C(C)(C)C (some centres undefined) | -33.9% (active)
Fc1ccccc1Nc1ccc2nnc(-c3ccncc3)n2n1 | 93.4% (inactive)
NC(=O)c1nc2c([nH]c1=O)CCCC2 | 92.2% (inactive)
CCN1CCN(C(=S)SCC(=O)Nc2nc3ccc(OC)cc3s2)CC1 | 91.8% (inactive)
O=C(NCc1cccnc1)c1ccc([N+](=O)[O-])o1 | 22.1% (inactive)
N#CC1=C(N)Oc2cc(N)ccc2C1c1ccc(F)cc1 (centres undefined) | 24.8% (inactive)
O=c1[nH]c(-c2ccncc2)nc2sc3c(c12)CCCCCC3 | 88.1% (inactive)
CC1SC(c2cccc(Oc3ccccc3)c2)N(CCc2cccs2)C1=O (centres undefined) | 9.44% (active)
COc1ccc(-c2c(-c3cc4c(c(OC)c3OC)OCO4)noc2N)cc1 | 16.1% (inactive)

Structure (SMILES) | growth
c1ccc(-c2n(Cc3ccc4ccccc4n3)c3ccccc3[n+]2Cc2ccc3ccccc3n2)cc1 | 2.99% (active)
O=S(=O)(Nc1ncccn1)c1ccc(Nc2ccc3nnc(-c4ccncc4)n3n2)cc1 | 102% (inactive)
CC(=O)c1cc(C)c(OC(=O)c2ccccc2)c(C)c1 | 85.7% (inactive)
Oc1ccccc1/C=N/Nc1nc2ccccc2s1 | 41% (inactive)
O=C1NC(=S)S/C1=C\c1cccc([N+](=O)[O-])c1 | 68.5% (inactive)
COCCOC1=C(Cl)C(=O)c2ccccc2C1=O | 8.89% (active)
O=C1NC(=O)C(CSc2ccccc2)(c2ccccc2)N1 (centres undefined) | 104% (inactive)
Clc1ccccc1Nc1ccc2nnc(-c3ccncc3)n2n1 | 47.6% (inactive)
COc1cc(CNCCCN2C(=O)c3ccc4c5c(ccc(c35)C2=O)C(=O)N(CCCNCc2cc(OC)c(OC)c(OC)c2)C4=O)cc(OC)c1OC | 7.69% (active)
O=C1C(OCCOc2ccccc2)=C(OCCOc2ccccc2)C(=O)c2ccccc21 | 66.4% (inactive)
COc1ccc(OC)c(C2C(C#N)=C(N)Oc3cc(O)ccc32)c1 (centres undefined) | 83.4% (inactive)
O=C1c2ccccc2C(=O)c2c(Nc3ccc(CCO)cc3)ccc(O)c21 | 17.2% (inactive)
CCOC(=O)c1c(Cl)c2c(n1Cc1ccc(OC)cc1)-c1oncc1CCC2 | 92.1% (inactive)
Cc1oc2c(c1C(=O)N1CC[C@@H](N)C1)C(=O)c1c(c(O)c3ccccc3c1O)C2=O | 3.82% (active)
O=C1c2[nH]cc(CN[C@@H]3CCCN3)c2C(=O)c2c1c(O)c1ccccc1c2O | -81.5% (active)
O=C1C(N2CCOCC2)=Cc2cccc3cccc1c23 | 30.8% (inactive)
COc1ccc(Cn2c(Br)c3c(c2-c2cc(OC)c(OC)c(OC)c2)CCc2sc(N)nc2-3)cc1 | 4.43% (active)
Nc1nc2c(s1)CCc1c-2c(Br)n(Cc2ccccc2)c1Br | 15.4% (inactive)
COC(=O)/C=C1/CCC2C3CCC4=CC(=O)C(Br)CC4(C)C3C(=O)CC12C (centres undefined) | 48.9% (inactive)
